Holding throughout (experiment): DAPPL (digital affinity profiling via proximity ligation, sequencing); 10 mM Tris-HCl pH 7.5, 50 mM NaCl, 1 mM DTT, 4% glycerol, room temperature, 30 min; GST-TFs on glutathione beads, 16-mer random dsDNA library, 0.1% formaldehyde crosslink after washing; high values mean tight binding
Holding throughout (conditions): protein: recombinant; tags: N-terminal GST; dsDNA, one strand shown

In assay [1] the target is T1, ELK1 (Homo sapiens, UniProt P19419 1-428).
T1 sequence: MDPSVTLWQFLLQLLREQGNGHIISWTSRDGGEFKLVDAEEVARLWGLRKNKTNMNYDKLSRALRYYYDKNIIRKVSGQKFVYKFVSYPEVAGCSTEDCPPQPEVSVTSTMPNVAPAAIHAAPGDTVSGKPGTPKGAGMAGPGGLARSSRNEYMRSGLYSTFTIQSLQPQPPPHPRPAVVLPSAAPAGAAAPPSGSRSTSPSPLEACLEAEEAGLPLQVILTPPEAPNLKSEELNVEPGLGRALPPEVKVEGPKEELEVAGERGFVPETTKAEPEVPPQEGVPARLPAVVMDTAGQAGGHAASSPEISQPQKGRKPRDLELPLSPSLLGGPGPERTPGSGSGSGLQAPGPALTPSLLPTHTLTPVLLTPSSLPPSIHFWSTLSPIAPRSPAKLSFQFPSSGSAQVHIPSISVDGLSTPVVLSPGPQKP
Summed up: (§1)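 GST fusions of human transcription factors were expressed in yeast and captured with glutathione beads. Once given DNA barcodes and pooled alongside a tag-only sample, they were incubated for 30 min at room temperature with 200 nmole of a random double-stranded 16-mer DNA library in Tris/NaCl/DTT/glycerol buffer, then washed, crosslinked (0.1% formaldehyde), proximity-ligated, PCR-amplified and sequenced on an Illumina NextSeq500. The binding signal of each hexamer is its read frequency for a factor divided by its frequency for the tag-only sample.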

The target of assay [2] is T2, GABPA (Homo sapiens, UniProt Q06546 1-454).
T2 sequence: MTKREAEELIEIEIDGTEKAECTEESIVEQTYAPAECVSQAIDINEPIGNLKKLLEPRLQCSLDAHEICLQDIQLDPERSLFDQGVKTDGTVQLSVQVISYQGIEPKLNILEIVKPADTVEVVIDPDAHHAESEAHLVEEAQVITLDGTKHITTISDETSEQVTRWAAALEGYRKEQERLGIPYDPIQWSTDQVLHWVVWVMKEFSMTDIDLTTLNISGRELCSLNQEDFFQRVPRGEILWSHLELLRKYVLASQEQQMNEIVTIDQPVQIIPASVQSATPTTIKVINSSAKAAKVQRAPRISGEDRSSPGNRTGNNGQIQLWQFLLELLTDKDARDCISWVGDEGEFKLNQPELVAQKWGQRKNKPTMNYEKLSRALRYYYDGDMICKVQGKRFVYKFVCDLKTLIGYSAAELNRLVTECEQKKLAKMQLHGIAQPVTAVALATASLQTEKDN
The method in brief: as §1

Assay [3] deals with T3, ERG (Homo sapiens, UniProt P11308 1-479).
T3 sequence: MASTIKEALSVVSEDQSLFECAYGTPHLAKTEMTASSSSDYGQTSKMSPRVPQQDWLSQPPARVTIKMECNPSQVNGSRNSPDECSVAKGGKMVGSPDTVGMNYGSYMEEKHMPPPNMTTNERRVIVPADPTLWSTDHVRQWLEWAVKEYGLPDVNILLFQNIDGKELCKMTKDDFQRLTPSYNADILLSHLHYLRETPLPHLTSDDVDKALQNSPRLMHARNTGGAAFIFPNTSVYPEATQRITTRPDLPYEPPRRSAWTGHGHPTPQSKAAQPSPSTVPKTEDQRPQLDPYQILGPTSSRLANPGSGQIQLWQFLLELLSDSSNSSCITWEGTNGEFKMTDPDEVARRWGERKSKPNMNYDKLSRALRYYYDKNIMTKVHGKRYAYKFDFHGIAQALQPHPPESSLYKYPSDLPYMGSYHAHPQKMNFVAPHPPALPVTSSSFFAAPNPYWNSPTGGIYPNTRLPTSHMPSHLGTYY
Summed up:
as §1

Assay [4] has as its target ELF1 (Homo sapiens, UniProt P32519 1-619). Summed up: as §1
Assay [5] concerns the target T4, EHF (Homo sapiens, UniProt Q9NZC4 1-300).
T4 sequence: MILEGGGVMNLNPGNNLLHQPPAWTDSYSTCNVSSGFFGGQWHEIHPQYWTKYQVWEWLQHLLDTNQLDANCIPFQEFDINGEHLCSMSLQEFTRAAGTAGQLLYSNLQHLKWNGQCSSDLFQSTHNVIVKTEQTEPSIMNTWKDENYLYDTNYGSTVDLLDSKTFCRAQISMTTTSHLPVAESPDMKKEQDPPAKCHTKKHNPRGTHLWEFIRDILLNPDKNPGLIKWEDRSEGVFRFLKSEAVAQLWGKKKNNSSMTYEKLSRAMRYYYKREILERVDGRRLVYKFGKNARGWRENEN
The method in brief:
as §1

The target of assay [6] is SPI1 (Homo sapiens, UniProt P17947 1-270). The method in brief:
as §1

For assay [7], the target named is SPIB (Homo sapiens, UniProt Q01892 1-262). The method in brief: as §1
In assay [8] the target is T5, FEV (Homo sapiens, UniProt Q99581 1-238).
T5 sequence: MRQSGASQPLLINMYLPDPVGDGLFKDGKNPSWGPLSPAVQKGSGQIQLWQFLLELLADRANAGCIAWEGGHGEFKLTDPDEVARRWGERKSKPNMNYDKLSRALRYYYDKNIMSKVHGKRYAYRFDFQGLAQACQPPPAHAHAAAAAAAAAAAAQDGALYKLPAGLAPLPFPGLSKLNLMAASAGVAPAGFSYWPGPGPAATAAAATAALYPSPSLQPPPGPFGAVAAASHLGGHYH
Summed up:
as §1

For assay [9], the target named is ETV5 (Homo sapiens, UniProt P41161 1-510). The method in brief:
as §1

Assay [10] addresses ELF4 (Homo sapiens, UniProt Q99607 1-663). Summed up: as §1
Assay [11] concerns the target T6, ELK4 (Homo sapiens, UniProt P28324-2 1-405).
T6 sequence: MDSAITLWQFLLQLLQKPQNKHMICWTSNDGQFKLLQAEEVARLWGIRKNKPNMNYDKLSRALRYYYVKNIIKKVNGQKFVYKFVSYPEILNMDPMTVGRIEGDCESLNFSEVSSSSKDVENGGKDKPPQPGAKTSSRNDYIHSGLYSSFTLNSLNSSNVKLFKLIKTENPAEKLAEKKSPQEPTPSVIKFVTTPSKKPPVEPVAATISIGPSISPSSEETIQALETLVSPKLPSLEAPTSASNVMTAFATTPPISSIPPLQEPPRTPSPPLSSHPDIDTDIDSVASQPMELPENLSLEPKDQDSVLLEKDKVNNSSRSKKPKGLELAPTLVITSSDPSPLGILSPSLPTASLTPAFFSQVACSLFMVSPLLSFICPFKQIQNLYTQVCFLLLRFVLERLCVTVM
The method in brief: as §1

Assay [12] addresses T7, ETV2 (Homo sapiens, UniProt O00321 1-342).
T7 sequence: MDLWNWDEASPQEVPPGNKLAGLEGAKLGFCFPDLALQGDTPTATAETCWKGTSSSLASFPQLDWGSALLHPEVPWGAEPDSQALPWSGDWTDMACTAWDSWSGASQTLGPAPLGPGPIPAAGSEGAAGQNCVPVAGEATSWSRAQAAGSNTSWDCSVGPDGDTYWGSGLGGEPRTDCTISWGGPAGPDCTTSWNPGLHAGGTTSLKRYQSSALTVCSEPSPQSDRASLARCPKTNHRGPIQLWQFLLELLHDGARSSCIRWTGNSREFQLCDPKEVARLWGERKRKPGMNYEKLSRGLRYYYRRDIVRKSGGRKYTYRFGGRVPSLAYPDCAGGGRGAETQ
Summed up: as §1

The target in assay [13] is T8, ELF3 (Homo sapiens, UniProt P78545 1-371).
T8 sequence: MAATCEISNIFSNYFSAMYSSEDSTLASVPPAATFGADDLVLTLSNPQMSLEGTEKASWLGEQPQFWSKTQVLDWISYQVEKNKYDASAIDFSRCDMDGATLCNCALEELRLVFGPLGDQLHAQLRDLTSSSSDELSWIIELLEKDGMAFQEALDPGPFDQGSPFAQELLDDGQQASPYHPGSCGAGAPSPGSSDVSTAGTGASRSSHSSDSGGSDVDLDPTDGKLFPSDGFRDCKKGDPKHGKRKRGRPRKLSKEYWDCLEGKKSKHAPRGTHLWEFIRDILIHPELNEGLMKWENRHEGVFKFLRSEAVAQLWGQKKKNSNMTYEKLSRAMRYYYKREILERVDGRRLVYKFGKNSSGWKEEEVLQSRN
The method in brief:
as §1

Assay [14] has as its target ETV1 (Homo sapiens, UniProt P50549 1-477). The method in brief: as §1
Assay [15] addresses T9, ERF (Homo sapiens, UniProt P50548 1-548).
T9 sequence: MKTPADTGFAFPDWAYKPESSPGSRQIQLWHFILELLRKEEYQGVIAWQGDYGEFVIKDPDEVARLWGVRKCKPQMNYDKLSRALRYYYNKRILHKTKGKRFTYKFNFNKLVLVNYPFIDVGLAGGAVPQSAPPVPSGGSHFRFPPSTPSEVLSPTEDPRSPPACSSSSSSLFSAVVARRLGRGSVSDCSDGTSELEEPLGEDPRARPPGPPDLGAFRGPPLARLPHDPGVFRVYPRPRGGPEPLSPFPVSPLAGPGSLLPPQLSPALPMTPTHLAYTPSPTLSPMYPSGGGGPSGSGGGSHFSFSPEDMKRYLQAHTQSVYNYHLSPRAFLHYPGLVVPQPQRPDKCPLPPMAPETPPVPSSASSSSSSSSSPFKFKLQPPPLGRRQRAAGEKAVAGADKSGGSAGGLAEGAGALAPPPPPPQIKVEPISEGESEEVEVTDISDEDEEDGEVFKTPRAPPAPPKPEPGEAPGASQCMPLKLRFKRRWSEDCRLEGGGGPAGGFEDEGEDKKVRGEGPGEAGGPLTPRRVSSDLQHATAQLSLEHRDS
Summed up: as §1

Assay [16] deals with T10, ETV3L (Homo sapiens, UniProt Q6ZN32 1-361).
T10 sequence: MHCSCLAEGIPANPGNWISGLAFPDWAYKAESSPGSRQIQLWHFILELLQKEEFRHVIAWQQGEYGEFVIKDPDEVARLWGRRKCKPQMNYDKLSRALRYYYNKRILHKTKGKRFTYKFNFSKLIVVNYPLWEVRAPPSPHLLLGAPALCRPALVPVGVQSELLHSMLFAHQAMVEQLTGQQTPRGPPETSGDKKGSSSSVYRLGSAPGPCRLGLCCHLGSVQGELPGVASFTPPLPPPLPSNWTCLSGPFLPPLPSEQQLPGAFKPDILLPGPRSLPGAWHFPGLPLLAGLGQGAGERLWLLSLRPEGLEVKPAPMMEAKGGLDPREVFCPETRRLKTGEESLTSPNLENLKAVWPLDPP
The method in brief: as §1

For assay [17], the target named is T11, ETS2 (Homo sapiens, UniProt P15036 1-469).
T11 sequence: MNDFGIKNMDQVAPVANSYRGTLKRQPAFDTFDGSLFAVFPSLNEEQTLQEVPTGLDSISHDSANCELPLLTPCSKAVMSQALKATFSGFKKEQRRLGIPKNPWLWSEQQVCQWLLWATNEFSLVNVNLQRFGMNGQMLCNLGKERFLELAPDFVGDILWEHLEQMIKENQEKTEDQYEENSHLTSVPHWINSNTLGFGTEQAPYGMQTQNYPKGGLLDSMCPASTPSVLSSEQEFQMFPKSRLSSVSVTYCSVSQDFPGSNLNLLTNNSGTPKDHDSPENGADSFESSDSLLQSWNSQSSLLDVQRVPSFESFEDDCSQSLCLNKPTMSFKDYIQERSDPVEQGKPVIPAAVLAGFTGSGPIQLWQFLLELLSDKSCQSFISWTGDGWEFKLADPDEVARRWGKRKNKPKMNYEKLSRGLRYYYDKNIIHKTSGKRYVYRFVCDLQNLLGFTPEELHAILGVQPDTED
Summed up:
as §1

The target in assay [18] is T12, ETV3 (Homo sapiens, UniProt P41162-2 1-143).
T12 sequence: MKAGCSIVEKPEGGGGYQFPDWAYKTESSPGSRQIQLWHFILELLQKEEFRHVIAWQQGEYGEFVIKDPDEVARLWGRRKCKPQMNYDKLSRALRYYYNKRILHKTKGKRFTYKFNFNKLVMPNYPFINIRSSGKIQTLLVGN
Summed up: as §1

In assay [19] the target is ETV6 (Homo sapiens, UniProt P41212 1-452). Summed up:
as §1

Chain of SPIB (Q01892 whole entry): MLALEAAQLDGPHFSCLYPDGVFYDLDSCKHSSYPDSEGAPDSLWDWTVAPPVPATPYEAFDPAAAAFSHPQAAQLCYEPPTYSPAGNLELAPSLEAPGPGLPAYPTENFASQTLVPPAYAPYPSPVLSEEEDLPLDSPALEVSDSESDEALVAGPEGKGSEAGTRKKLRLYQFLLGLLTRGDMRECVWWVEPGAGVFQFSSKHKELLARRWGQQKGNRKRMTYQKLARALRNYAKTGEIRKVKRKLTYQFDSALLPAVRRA
Chain of ETV5 (P41161 whole entry): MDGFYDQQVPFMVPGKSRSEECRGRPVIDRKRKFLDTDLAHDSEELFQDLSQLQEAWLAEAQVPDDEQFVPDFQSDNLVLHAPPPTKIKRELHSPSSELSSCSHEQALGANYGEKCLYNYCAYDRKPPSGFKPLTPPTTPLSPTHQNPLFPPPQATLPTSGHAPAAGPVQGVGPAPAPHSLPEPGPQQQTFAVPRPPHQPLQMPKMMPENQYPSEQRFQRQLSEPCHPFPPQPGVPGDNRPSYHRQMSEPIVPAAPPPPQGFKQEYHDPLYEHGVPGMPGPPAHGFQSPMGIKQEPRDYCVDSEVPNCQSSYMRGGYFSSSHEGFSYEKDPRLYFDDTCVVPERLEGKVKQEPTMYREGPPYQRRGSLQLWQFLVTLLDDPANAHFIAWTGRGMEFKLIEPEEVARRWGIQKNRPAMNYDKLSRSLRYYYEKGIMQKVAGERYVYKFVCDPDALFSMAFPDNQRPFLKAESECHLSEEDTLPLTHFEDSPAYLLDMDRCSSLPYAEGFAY
Chain of ELF4 (Q99607 whole entry): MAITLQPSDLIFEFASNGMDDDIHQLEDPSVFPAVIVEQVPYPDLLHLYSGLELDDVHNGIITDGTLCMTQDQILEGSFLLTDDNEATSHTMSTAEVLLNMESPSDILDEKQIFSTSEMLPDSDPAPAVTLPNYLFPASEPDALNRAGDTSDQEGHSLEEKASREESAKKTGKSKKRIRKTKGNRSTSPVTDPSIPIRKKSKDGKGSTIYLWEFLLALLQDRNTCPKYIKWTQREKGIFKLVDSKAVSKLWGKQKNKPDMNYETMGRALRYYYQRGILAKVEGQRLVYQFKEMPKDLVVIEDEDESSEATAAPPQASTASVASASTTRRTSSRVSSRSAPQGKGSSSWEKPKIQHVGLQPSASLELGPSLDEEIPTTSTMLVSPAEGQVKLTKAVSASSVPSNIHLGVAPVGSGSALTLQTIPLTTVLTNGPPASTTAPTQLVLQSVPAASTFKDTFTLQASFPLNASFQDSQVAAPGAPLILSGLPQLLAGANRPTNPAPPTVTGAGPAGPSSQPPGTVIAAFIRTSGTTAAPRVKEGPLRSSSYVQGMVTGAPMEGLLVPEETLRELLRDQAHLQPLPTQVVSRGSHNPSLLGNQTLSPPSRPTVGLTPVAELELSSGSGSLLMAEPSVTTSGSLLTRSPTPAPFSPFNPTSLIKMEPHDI
Chain of ELF1 (P32519 whole entry): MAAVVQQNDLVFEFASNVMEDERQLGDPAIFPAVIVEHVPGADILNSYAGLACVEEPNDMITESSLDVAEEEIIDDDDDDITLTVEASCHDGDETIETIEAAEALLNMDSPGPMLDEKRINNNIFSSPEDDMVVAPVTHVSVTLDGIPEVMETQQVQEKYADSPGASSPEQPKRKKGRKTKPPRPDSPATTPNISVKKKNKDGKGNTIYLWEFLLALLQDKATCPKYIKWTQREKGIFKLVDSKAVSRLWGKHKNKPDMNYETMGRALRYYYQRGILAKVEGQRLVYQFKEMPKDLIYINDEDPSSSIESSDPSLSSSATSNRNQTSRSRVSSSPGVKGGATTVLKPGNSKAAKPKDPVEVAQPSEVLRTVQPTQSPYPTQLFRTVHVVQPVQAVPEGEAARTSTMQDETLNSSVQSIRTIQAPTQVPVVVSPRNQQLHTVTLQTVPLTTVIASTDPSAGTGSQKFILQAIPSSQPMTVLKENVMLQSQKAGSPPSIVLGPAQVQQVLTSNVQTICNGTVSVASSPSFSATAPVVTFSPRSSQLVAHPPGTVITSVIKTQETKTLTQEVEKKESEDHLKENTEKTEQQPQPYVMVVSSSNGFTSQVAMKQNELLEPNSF
Chain of ETV6 (P41212 whole entry): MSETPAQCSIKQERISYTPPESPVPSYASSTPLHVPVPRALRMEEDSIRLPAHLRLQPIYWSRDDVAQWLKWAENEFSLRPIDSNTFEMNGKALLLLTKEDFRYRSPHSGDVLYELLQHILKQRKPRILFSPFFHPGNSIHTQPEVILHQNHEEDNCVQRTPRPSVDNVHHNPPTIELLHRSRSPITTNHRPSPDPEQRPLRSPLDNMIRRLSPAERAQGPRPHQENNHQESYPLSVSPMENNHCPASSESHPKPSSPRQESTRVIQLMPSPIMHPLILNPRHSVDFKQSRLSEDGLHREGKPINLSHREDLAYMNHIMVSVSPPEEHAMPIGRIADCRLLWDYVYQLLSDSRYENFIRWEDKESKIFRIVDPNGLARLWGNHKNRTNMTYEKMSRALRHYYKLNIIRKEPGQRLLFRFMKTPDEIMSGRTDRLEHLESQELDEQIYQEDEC
Chain of ETV1 (P50549 whole entry): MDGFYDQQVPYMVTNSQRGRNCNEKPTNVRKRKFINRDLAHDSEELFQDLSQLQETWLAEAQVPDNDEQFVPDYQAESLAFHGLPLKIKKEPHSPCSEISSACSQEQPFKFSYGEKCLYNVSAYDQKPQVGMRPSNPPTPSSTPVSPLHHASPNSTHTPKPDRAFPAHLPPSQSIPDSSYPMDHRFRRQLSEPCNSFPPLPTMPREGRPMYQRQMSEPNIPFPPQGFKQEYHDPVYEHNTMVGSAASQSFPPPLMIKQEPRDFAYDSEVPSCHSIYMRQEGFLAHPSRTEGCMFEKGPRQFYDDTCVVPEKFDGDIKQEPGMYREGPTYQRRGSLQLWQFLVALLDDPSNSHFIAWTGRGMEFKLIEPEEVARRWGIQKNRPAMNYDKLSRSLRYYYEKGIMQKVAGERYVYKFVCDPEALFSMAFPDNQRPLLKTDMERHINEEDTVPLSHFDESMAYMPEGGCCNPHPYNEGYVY

For the sequence ATGCAG, the binding signal in assay [1] is 1.04 fold enrichment (6-mer frequency, TF over GST control); in assay [2], 1.14 fold enrichment (6-mer frequency, TF over GST control); in assay [3], 1.09 fold enrichment (6-mer frequency, TF over GST control); in assay [4], 1.03 fold enrichment (6-mer frequency, TF over GST control); in assay [5], 1.08 fold enrichment (6-mer frequency, TF over GST control); in [6], 1.06 fold enrichment (6-mer frequency, TF over GST control). In addition, the binding signal in assay [7] is 1.22 fold enrichment (6-mer frequency, TF over GST control); in assay [8], 1.11 fold enrichment (6-mer frequency, TF over GST control); in assay [9], 1.05 fold enrichment (6-mer frequency, TF over GST control); in assay [10], 1.05 fold enrichment (6-mer frequency, TF over GST control); in assay [11] it was 1.15 fold enrichment (6-mer frequency, TF over GST control); in assay [12], 1.1 fold enrichment (6-mer frequency, TF over GST control). The binding signal in assay [13] is 1.05 fold enrichment (6-mer frequency, TF over GST control); in assay [14] it was 1.1 fold enrichment (6-mer frequency, TF over GST control); in assay [15], 1.22 fold enrichment (6-mer frequency, TF over GST control); in assay [16], 1.08 fold enrichment (6-mer frequency, TF over GST control); in assay [17], 1.11 fold enrichment (6-mer frequency, TF over GST control); in [18], 1.06 fold enrichment (6-mer frequency, TF over GST control). Besides, the binding signal in [19] was 1.06 fold enrichment (6-mer frequency, TF over GST control).
